The source of these data is PubChem BioAssay.

Values joined by “and” are separate entries in the source; they are usually repeats but may differ in a detail not shown here. Equal values may be shown once. Results filed as inconclusive are left out. For some of these results: Entries with a potency or affinity are not part of this list. Active and inactive are the calls of the source.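 How the source made its calls, unless noted: active means compounds killing one labelled cell type while sparing the other, by normalised counts and ratio limits, not self-fluorescent; inactive means the rest.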

Assay [1] in a line: blockers of polyQ-driven CASP3 activation – cell-based (AID 1583). Particulars: polyglutamine-induced caspase-3 activation, cell assay; stronger effect = higher value;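 tested at 10 µM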.
Assay [2] is described as follows: yeast 75Q aggregation reduction – 75Q-TubU reporter (AID 1593). Conditions: Yeast 75Q polyglutamine aggregation reporter.
The nature of assay [3]: restoration of touch response, mutant HTT neurons – whole organism, C. elegans mechanosensory neurons, N-terminal huntingtin (AID 1599). Conditions: C. elegans polyQ-huntingtin mechanosensory neurons, stronger effect = higher value.
Assay [4] is described as follows: blockers of cytochrome c efflux from mitochondria – biochemical, purified mitochondria (AID 1603).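 Further: mouse liver mitochondria challenged with calcium chloride; signal normalized to the plate average as 100%.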 Particulars: stronger effect = lower value.
Assay [5] can be described thus: polyglutamine aggregate formation blockers (AID 1604). Conditions: polyglutamine-induced protein aggregation inhibition assay; stronger effect = higher value; tested at 2.5 µM.
A short description of assay [6]: glutamate transport activators, MN-1 cells, MN-1 cell line (AID 1612).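 Further: tested at 1 µM final; 0% = mean of DMSO vehicle wells on each plate; positive means more glutamate uptake than control and negative means less.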 Conditions: MN-1 motor neuron cells, stronger effect = higher value.
Assay [7] in a line: 75Q-TubH aggregate inhibition, S. cerevisiae, yeast (AID 1616). Particulars: S. cerevisiae 75Q-TubH polyglutamine aggregation suppression; stronger effect = higher value.
The nature of assay [8]: compounds altering circadian rhythm period length – cell-based, LOPAC library, luminescence reporter (AID 2774; call rule not given here;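 further: values are relative to mean of DMSO wells on each plate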). Conditions: circadian reporter cells, at 7 µM, actives lie on both sides.
Assay [9] in a line: P. berghei load reduction in hepatocytes – cell-based, HepG2, luciferase luminescence, HepG2 viability, primary screen (AID 624349; in the data active means parasite load remaining mostly below about 12%, no sharp cut-off; inactive means mostly above about 10%;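 further: 100% = mean of DMSO negative control wells on the same plate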). Particulars: P. berghei liver stage in HepG2, luciferase luminescence, concentration not given here; parasite load remaining: stronger effect = lower value; viability: measured here: HepG2 viability without parasites.
Assay [10] relates to Hepatitis C virus NS3 helicase. Briefly: blockers of NS3h binding to ssDNA – biochemical, fluorescence polarization, LOPAC1280 library, primary screen (AID 687035; in the data active means inhibition above about 37%). Particulars: Purified HCV NS3 helicase, Cy5-dT15 ssDNA binding fluorescence polarization; stronger effect = higher value; concentration not given here. In general terms: In fluorescence polarisation assays a small probe gives low polarisation when free and higher when bound to something large.

Assay [11] can be described thus: compounds altering Cy5-DNA-NS3h complex signal – biochemical, LOPAC1280, artefact control for HCV NS3 helicase inhibitor project (AID 687037; call rule not given here). Particulars: Cy5-DNA-NS3h complex fluorescence interference counterscreen. (Counterscreens check selectivity or assay interference.)
Assay [12] is described as follows: EMT-state selective cytotoxicity in co-culture – imaging, PC-3E GFP, TEM4-18 mCherry, primary screen (AID 1345086).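 On all read-outs here: cells exposed to compound for 72 h before imaging.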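 On red/green cell ratio (normalised): normalised mesenchymal count divided by normalised epithelial count so high means epithelial killing.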 Conditions: PC-3E GFP / TEM4-18 mCherry co-culture, imaging cell counts, at 1 µM; for red/green cell ratio (normalised): actives lie on both sides, counts scaled to control wells, 1 = unselective.
The subject of assay [13] is Aerobactin synthetase IucA (Klebsiella pneumoniae). Briefly: inhibition of K. pneumoniae IucA enzyme – biochemical, Tocris library, absorbance (AID 1345561; call rule not given here;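 further: 100% = enzyme without compound and 0% = no enzyme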). Particulars: purified IucA enzyme assay, absorbance (OD) read-out; stronger effect = lower value;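 tested at 8 µM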.
Assay [14] can be described thus: viability loss in pontine glioma line – cell-based, SU-DIPG-XVII, MIPE5.0, CellTiter-Glo, qHTS, dose response (AID 1347060; cut-off not given, nearly all actives have AC50 up to about 26 µM;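 further: cells exposed to compound for 48 hours before viability readout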). Particulars: CellTiter-Glo ATP luminescence. A general note: Cellular ATP, detected with luciferase, serves as a proxy for viable cell number.
The nature of assay [15]: viability loss in pontine glioma line – cell-based, SU-DIPG-XIII, MIPE4.0, CellTiter-Glo, qHTS, dose response (AID 1347061; cut-off not given, nearly all actives have AC50 up to about 37 µM;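 further: cells exposed to compound for 48 hours before readout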). Conditions: CellTiter-Glo ATP luminescence.
Assay [16] is described as follows: viability loss in pontine glioma line – cell-based, JHH-DIPG-1, MIPE4.0, CellTiter-Glo, qHTS, dose response (AID 1347062; cut-off not given, nearly all actives have AC50 up to about 27 µM). Conditions: JHH-DIPG-1 viability, CellTiter-Glo ATP luminescence.
Assay [17] in a line: viability loss in pontine glioma line – cell-based, SU-DIPG-IV, MIPE4.0, CellTiter-Glo, qHTS, dose response (AID 1347063; cut-off not given, nearly all actives have AC50 up to about 30 µM;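 further: compound exposure lasted 48 hours before the viability readout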). Particulars: CellTiter-Glo ATP luminescence.
A short description of assay [18]: viability loss in pontine glioma line – cell-based, SU-DIPG-XIII, MIPE5.0, CellTiter-Glo, qHTS, dose response (AID 1347064; cut-off not given, nearly all actives have AC50 up to about 23 µM). Particulars: CellTiter-Glo ATP luminescence.
Assay [19] in a line: viability loss in pontine glioma line – cell-based, SU-DIPG-XXV, MIPE5.0, CellTiter-Glo, qHTS, dose response (AID 1347065; cut-off not given, nearly all actives have AC50 up to about 26 µM;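 further: cells exposed to compound for 48 hours before ATP readout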). Particulars: CellTiter-Glo ATP luminescence.
A short description of assay [20]: growth inhibition of DIPG cells – cell-based, MIPE4.0 library, CellTiter-Glo luminescence, qHTS (AID 1347066; cut-off not given, nearly all actives have AC50 up to about 30 µM;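 further: cells exposed to compound for 48 hours before readout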). Conditions: SU-DIPG-VI viability, CellTiter-Glo ATP luminescence.
The nature of assay [21]: viability loss with induced miR-34 in A549 – imaging, A549 dox-inducible miR-34, nuclei and caspase counts, primary screen (AID 1347080;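 active means compounds whose cell count with miR-34 switched on is under 0.7 times the count with it off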). Particulars: A549 miR-34 inducible, Hoechst nuclei count, 48 h.
The nature of assay [22]: compounds altering HSF1 focus formation in cells – imaging, Selleck Cancer Library (AID 1347162; in the data active means plate-normalised HSF1 focus index below about 0.46). Particulars: human cells, HSF1 nuclear foci imaging, at 10 µM; SSMD: measured here: HSF1 foci SSMD mean; cell count: measured here: cell number; plate-normalised HSF1 focus index: stronger effect = lower value.
Assay [23] can be described thus: galactose survival enhancers in mitochondrial complex I cybrids – cell-based, galactose medium, ATP luminescence, primary screen (AID 1645843;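 active means z-score of at least 1.8 in each of two replicates, scored against plate mean and spread of sample wells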;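 further: positive z means more ATP and so rescue of galactose-driven cybrid death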). Conditions: complex I mutant cybrid cells, 72 h, stronger effect = higher value.
Setting [24] is: measured here: epithelial PC-3E GFP cell survival.
[25] abbreviates: measured here: mesenchymal TEM4-18 mCherry cell survival.

Turning to `CC(=O)O[C@H]1C(=O)[C@@]2(C)C([C@H](OC(=O)c3ccccc3)[C@]3(O)C[C@H](OC(=O)[C@H](O)[C@@H](NC(=O)c4ccccc4)c4ccccc4)C(C)=C1C3(C)C)[C@]1(OC(C)=O)CO[C@@H]1C[C@@H]2O` (some centres not stated), the values for the inhibition in assay [1] and in assay [10] were 28.3% and -1% (inactive), respectively. The molecule further came in with a score in assay [2] of 1.98. In [3], the rescue above control was found to be 5.24. Besides, the cytochrome c release ratio in assay [4] amounted to 1.41. The same molecule returned an inhibition of aggregation in [5] of 69%. In [6], the glutamate uptake change was -2.18%. The molecule also displayed an aggregation suppression score in assay [7] of 1.25. Moreover, the period change in assay [8] is 0.575 h (inactive). For the same molecule, the parasite load remaining in [9] is 178% (inactive) and 65.8% (inactive). Besides, the viability in assay [9] is 87.4% and 98%. For the same molecule, in assay [11], the fluorescence ratio (interference) was 0.9 (inactive). Further, in assay [12], the red/green cell ratio (normalised) was 0.49 (inactive). The normalised cell number in [12] (setting [24]) was found to be 0.23; in assay [12] (setting [25]), 0.11. In assay [13], the remaining activity was 121% (inactive). The half-maximal activity concentration (AC50) in assay [14] is 5.9 nM (active); in assay [19] it was 7.42 nM (active). The molecule was called inactive in [15], in [16], in assay [17], in assay [18] and in assay [20]. The fold change is 1.16 (inactive) and 1.14 (inactive) in assay [21] (stronger effect = lower value, cell number ratio, induced over uninduced); 0.394 and 2.19 in assay [21] (measured here: relative caspase fold change +Dox/-Dox). Besides, the cell count in [21] (measured here: total cells with miR-34 induction, stronger effect = lower value) is 2700 and 2090; in assay [21] (measured here: total cells without miR-34 induction), 2330 and 1830; in [22] it was 6910. Moreover, the SSMD in assay [22] worked out at 5.16. Also, the plate-normalised HSF1 focus index in assay [22] is 1.32 (inactive). The z-score in assay [23] is 0.865 (inactive).

For the molecule `COc1cc(C)c(Oc2cc(C)cc(O)c2O)c(O)c1`, the red/green cell ratio (normalised) in assay [12] was 0.97 (inactive). Moreover, the normalised cell number in assay [12] (setting [24]) was 1.18; in assay [12] (setting [25]), 1.15.

For `CCCc1ccc(C(=O)O)nc1`, the red/green cell ratio (normalised) in [12] is 0.84 (inactive). The figures for the normalised cell number in assay [12] (setting [24]) and in [12] (setting [25]) were 1.18 and 0.99, respectively.

Take `C=CCSC[C@@H](N)C(=O)O`: the red/green cell ratio (normalised) in [12] is 0.86 (inactive). Further, the normalised cell number turned out to be 1.23 in assay [12] (setting [24]) and 1.06 in assay [12] (setting [25]).

As for `NC(=O)C[C@H](NC(=O)OCc1ccccc1)C(=O)O`, the red/green cell ratio (normalised) in assay [12] was 1.25 (inactive). The normalised cell number in assay [12] (setting [24]) was found to be 0.87; in [12] (setting [25]), 1.08.

Regarding `CC(=O)C1=C(O)C=C2Oc3c(C(N)=O)c(O)cc(O)c3[C@@]2(C)C1=O`, the red/green cell ratio (normalised) in assay [12] was 1.13 (inactive). Further, the figures for the normalised cell number in assay [12] (setting [24]) and in [12] (setting [25]) were 0.92 and 1.04, respectively.

Consider `CO[C@@H]1CC(=O)c2cccc3c2C12Oc1ccc(O)c4c1[C@](O3)(O2)C1O[C@@H]1[C@@H]4O` (some centres not stated), for which the red/green cell ratio (normalised) in [12] is 0.98 (inactive). Moreover, the normalised cell number in assay [12] (setting [24]) is 1; in [12] (setting [25]) it was 0.98.

Consider `C=C1[C@@H](C)C2[C@H](Cc3c[nH]c4ccccc34)NC(=O)[C@]23C(=O)/C=C/[C@H](O)C(=O)/C(C)=C/[C@@H](C)C/C=C/[C@H]3[C@@H]1O` (some centres not stated), for which, in assay [12], the red/green cell ratio (normalised) was 1.13 (inactive). For the same molecule, the figures for the normalised cell number in assay [12] (setting [24]) and in assay [12] (setting [25]) were 0.96 and 1.08, respectively.

The inhibition is the drop in the measured response relative to a control, in per cent. In general, viability refers to the share of living cells, or the viability signal relative to a control. Broadly, the remaining activity is the signal under treatment as a percentage of the control signal. By AC50 is commonly meant the concentration giving half of the maximal activity seen.
